The text below walks through data of PubChem BioAssay (NCATS).

Results filed as inconclusive are left out. Unmarked numbers belong to inactive results. Active and inactive are the calls of the source. Calls come from the whole dose curve; as a rule, active = well fitted cell-killing curve with a large enough effect; inconclusive = small, poorly fitted or top-dose-only effect, or effect the other way; inactive = flat fitted curve, though single readings scatter.

Holding throughout (experiment): Primary qHTS to identify gynecologic anti-cancer compounds using libraries of approved drugs and bioactive compounds (AID 1345084); note: nearly all actives have a fitted effect of over 55% in size
In general terms: In qHTS, concentration-response curves come from the screen itself.

The test system of assay [1] is C33A. To be noted: Gynecologic cancer cell panel viability, ATPlite luminescence, 48 h; series mostly up to 57.5 µM. Put shortly: (§1)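 48 h compound exposure at 37 C, 5% CO2; five-point qHTS. ATPlite luminescence readout of cell ATP.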
Assay [2] concerns CASKI. As to conditions: Gynecologic cancer cell panel viability, ATPlite luminescence, 48 h; series mostly up to 57.5 µM. Summed up:
as §1
In general terms: Cellular ATP, detected with luciferase, serves as a proxy for viable cell number.

Assay [3] has as its system Es-2. To be noted: Gynecologic cancer cell panel viability, ATPlite luminescence, 48 h; series mostly up to 57.5 µM. Put shortly:
as §1

Assay [4] deals with HeLa. As to conditions: Gynecologic cancer cell panel viability, ATPlite luminescence, 48 h; series mostly up to 57.5 µM. Put shortly: as §1
Assay [5] relates to Hek293T. To be noted: Gynecologic cancer cell panel viability, ATPlite luminescence, 48 h, control line for the selectivity index; series mostly up to 57.5 µM. Summed up:
as §1

The subject of assay [6] is JEG-3. As to conditions: Gynecologic cancer cell panel viability, ATPlite luminescence, 48 h; series mostly up to 57.5 µM. Summed up:
as §1

For assay [7], the system named is OV90. As to conditions: Gynecologic cancer cell panel viability, ATPlite luminescence, 48 h; series mostly up to 57.5 µM. Put shortly: as §1
Assay [8] relates to PA-1. As to conditions: Gynecologic cancer cell panel viability, ATPlite luminescence, 48 h; series mostly up to 57.5 µM. Put shortly: as §1
Assay [9] deals with Tov-21-G. To be noted: Gynecologic cancer cell panel viability, ATPlite luminescence, 48 h; series mostly up to 57.5 µM. Summed up:
as §1

Assay [10] has as its system Tov112D. As to conditions: Gynecologic cancer cell panel viability, ATPlite luminescence, 48 h; series mostly up to 57.5 µM. Summed up:
as §1

In assay [11] the test system is SKOV3. To be noted: Gynecologic cancer cell panel viability, ATPlite luminescence, 48 h; series mostly up to 57.5 µM. Summed up:
as §1
% is set by controls: 0 for no effect and ±100 for the full control effect; potency is the fitted concentration of half-maximal effect.

As to `COc1c(Nc2ncc(Cl)c(N[C@H]3[C@@H](C(N)=O)[C@@H]4C=C[C@H]3C4)n2)ccc2c1CC[C@@H](N1CCOCC1)CC2`, the Potency entry in [1], in assay [2], in assay [3], in [4], in assay [5] and in assay [6] was “inactive” throughout. Moreover, the Potency result in assay [7], in assay [8], in assay [9] and in [10] was “inactive” in each case.

As to `CC(C)(O)c1ccc2c(c1)C(O)C[C@H]1[C@](C)(C(=O)O)CCC[C@]21C` (stereo not given in full), the Potency entry in assay [1], in [2], in [3], in assay [4], in assay [5] and in assay [6] was “inactive” throughout. Besides, the Potency entry in [7], in assay [8], in assay [9] and in [10] was “inactive” throughout.

For `CNC(=S)NS(=O)(=O)c1cc(CCNC(=O)c2cc(Cl)ccc2OC)ccc1OC`, the Potency result in assay [1], in [2], in [3], in [4], in [5] and in [6] was “inactive” each time. In addition, the Potency result in [8], in [11], in assay [9] and in assay [10] was “inactive” in each case.

On to `C=C[C@]1(C)C[C@H](O)[C@@H]2[C@H](OC(=O)[C@@H]2C)C1/C(C)=C/O[C@@H]1O[C@H](CO)[C@@H](O)[C@H](O)[C@H]1O` (stereo not given in full), for which the Potency entry in assay [1], in [2], in assay [3], in assay [4], in assay [5] and in assay [6] was “inactive” throughout. In addition, the Potency result in [7], in [11], in assay [9] and in assay [10] was “inactive” throughout.

As to `CC1=CCC2C(C)(C)CCC[C@]2(C)[C@@]12CC[C@](C)(CC(=O)O)O2` (stereo not given in full), the Potency result in assay [1], in [2], in assay [3], in assay [4], in [5] and in assay [6] was “inactive” in each case. In addition, the Potency result in [7], in assay [8], in [9] and in [10] was “inactive” throughout.

In the case of `Cn1c(=O)cc(N2CCCC(N)C2)n(Cc2cc(F)ccc2C#N)c1=O` (stereo not given), the Potency entry in assay [1], in [2], in assay [3], in assay [4], in [5] and in [6] was “inactive” each time. The Potency result in [7], in [8], in [9] and in [10] was “inactive” throughout.

`C/C=C/C1=CC2=C(CO1)C(=O)C(C)(O)C(OC(=O)c1c(C)cc(OC)cc1O)C2` (stereo not given): the Potency entry in assay [1], in assay [2], in [3], in assay [4], in [5] and in assay [6] was “inactive” throughout. For the same compound, the Potency entry in assay [7], in assay [8], in [9] and in assay [10] was “inactive” each time.

As for `CO[C@H]1C[C@@H]2CC[C@@H](C)[C@@](O)(O2)C(=O)C(=O)N2CCCC[C@H]2C(=O)O[C@H]([C@H](C)C[C@H]2CC[C@@H](OP(C)(C)=O)[C@H](OC)C2)CC(=O)[C@H](C)/C=C(\C)[C@@H](O)[C@@H](OC)C(=O)[C@H](C)C[C@H](C)/C=C/C=C/C=C/1C`, the Potency result in assay [1], in assay [2], in assay [3], in assay [4], in [5] and in [6] was “inactive” each time. Further, the Potency entry in assay [7], in assay [8], in [9] and in [10] was “inactive” throughout.

On to `C[C@@]12CC[C@@H]3[C@@](CC[C@H]4[C@@]3(C)CCC[C@@]4(C)C(=O)O)(CC1=O)C2`, for which the Potency entry in assay [1], in assay [2], in assay [3], in [4], in assay [5] and in [6] was “inactive” throughout. For the same compound, the Potency result in assay [7], in assay [8], in assay [11], in [9] and in assay [10] was “inactive” in each case.

Take `CCOC(=O)C(CCc1ccccc1)NC(C)C(=O)N1C(=O)N(C)CC1C(=O)O` (stereo not given): the Potency result in assay [1], in [2], in [3], in [4], in [5] and in [6] was “inactive” in each case. The Potency entry in assay [7], in assay [11], in assay [9] and in assay [10] was “inactive” in each case.

Turning to `C[C@@H]1O[C@@H](O[C@H]2[C@@H]3C=CO[C@@H](O[C@@H]4O[C@H](CO)[C@@H](O)[C@H](O)[C@H]4O)[C@@H]3[C@@]3(CO)O[C@@H]23)[C@H](OC(=O)/C=C/c2ccccc2)[C@H](O)[C@H]1O`, the Potency result in assay [1], in assay [2], in assay [3], in assay [4], in assay [5] and in assay [6] was “inactive” throughout. Besides, the Potency result in assay [7], in [8], in assay [9] and in assay [10] was “inactive” in each case.

As to `C=C(C(=O)O)[C@H]1C[C@]2(C)[C@@H](O)CC[C@]23O[C@H]1C[C@@H]3C`, the Potency result in [1], in assay [2], in [3], in assay [4], in [5] and in assay [6] was “inactive” each time. The Potency entry in [7], in [8], in [9] and in assay [10] was “inactive” in each case.

In the case of `C[C@@H]1CC[C@]2(C(=O)O)CC[C@]3(C)C(=CCC4[C@@]5(C)CC[C@H](O)C(C)(C)C5C(O)C[C@]43C)[C@@H]2[C@]1(C)O` (stereo not given in full), the Potency entry in [1], in [2], in [3], in [4], in assay [5] and in [6] was “inactive” throughout. The Potency entry in [7], in assay [8], in assay [11], in [9] and in [10] was “inactive” each time.

As for `NC1CCC(Nc2cc(-c3cccc(NCc4cccc(F)c4)n3)c(Cl)cn2)CC1` (stereo not given), the Potency was 1260 nM (active) in [1]; 891 nM (active) in [2]; 708 nM (active) in assay [3]; 355 nM (active) in assay [4]; 1000 nM (active) in [5]; 178 nM (active) in [8]. Also, in [10], the Potency is 891 nM (active).

In the case of `CC(=O)N[C@H]1[C@H](O[C@H]2CC[C@@]3(C)C(CC[C@]4(C)C3CC=C3C5CC(C)(C)CC[C@]5(C(=O)O)[C@H](O)C[C@]34C)C2(C)C)O[C@H](CO[C@@H]2OC[C@H](O)[C@H](O)[C@H]2O[C@@H]2OC[C@@H](O)[C@H](O)[C@H]2O)[C@@H](O)[C@@H]1O` (stereo not given in full), the activity change, negative = cytotoxicity in [1] is -5.03% [at 11.6 µM]; in [2] it was -1.03% [at 11.6 µM]; in [3], -1.64% [at 11.6 µM]; in assay [4], -4.4% [at 11.6 µM]; in assay [5] it was 3.72% [at 11.6 µM]; in assay [6], 4.23% [at 11.6 µM]. The activity change, negative = cytotoxicity in assay [7] is 9.62% [at 11.6 µM]; in assay [8], 3.95% [at 11.6 µM]; in assay [11] it was 10.7% [at 11.6 µM]; in [9], -0.0551% [at 11.6 µM]; in [10], -18.9% [at 11.6 µM].

`CC1CCC2C(C)(C)[C@@H](O)CC[C@]2(C)C12Cc1c(O)cc3c(c1O2)CN(C(CCC(=O)O)C(=O)O)C3=O` (stereo not given in full): the Potency entry in [1], in assay [2], in assay [3], in assay [4], in assay [5] and in [6] was “inactive” in each case. The Potency result in assay [7], in [8], in [9] and in assay [10] was “inactive” throughout.
